{"source": "PubChem BioAssay", "note": "The list shows a part of the results. A number with no mark means an inactive call. The source made the active and inactive calls.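 How the source made its calls: active means mean activation over triplicate wells above the hit cutoff derived from the earlier primary screen (cut at about 11% in these data); inactive means the rest.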"}
{"tested_on": "DAF-12 nuclear receptor (Heterodera glycines), GAL4-LBD fusion", "experiment": "H. glycines DAF-12 receptor agonists, confirmation, cell-based, luminescence, HEK293, GAL4-LBD fusion (AID 743050);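 further: 0% = DMSO low control and 100% = 2 mM sodium butyrate high control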", "settings": "HEK293 GAL4-hgDAF12 luciferase reporter, agonist mode; at 6.8 µM; hits give high values; percent of butyrate response"}
{"smiles": "O=C(Nc1ccc2oc(-c3ccccc3F)nc2c1)c1ccco1", "activation": "11.9% (active)"}
{"smiles": "O=C(Nc1ccc2c(c1)CCC2)c1ccc(Br)s1", "activation": "24.6% (active)"}
{"smiles": "Cc1ccccc1Nc1nc(N)nc(CSc2ccccc2)n1", "activation": "17.7% (active)"}
{"smiles": "Cc1ccc(NC(=O)c2csc3c2CCCC3)cc1", "activation": "17.6% (active)"}
{"smiles": "Cc1cccc(NC(=O)Nc2ccc3c(c2)OCO3)n1", "activation": "18.4% (active)"}
{"smiles": "CC(=O)Nc1cccc(-c2csc(Nc3cccc(C)n3)n2)c1", "activation": "19% (active)"}
{"smiles": "c1ccc(Nc2nc(-c3ccncc3)cs2)nc1", "activation": "16.8% (active)"}
{"smiles": "Cc1nn(-c2ccc([N+](=O)[O-])cc2)c(N)c1-c1ccccc1", "activation": "16.4% (active)"}
{"smiles": "COc1ccc(-c2csc(-c3cccs3)n2)cc1OC", "activation": "9.44%"}
{"smiles": "Cc1cc(Cl)ccc1OCc1nc(-c2ccncc2)no1", "activation": "15.6% (active)"}
{"smiles": "COc1ccc2nc(SCc3ccccc3)nc(C)c2c1", "activation": "17.7% (active)"}
{"smiles": "Clc1ccc(Nc2nc(-c3cccs3)cs2)nc1", "activation": "13.1% (active)"}
{"smiles": "CCc1ccc(NC2Nc3cc(C)nn3S2)cc1", "note": "(centres undefined)", "activation": "18.8% (active)"}
{"smiles": "O=C(NCCCn1ccnc1)c1cc(-c2ccccc2)on1", "activation": "57.6% (active)"}
